Only some compounds are listed: those with a hit (about 2.9% of all), similar ones and a draw of the others.
B2AR arrestin – agonists driving beta-arrestin recruitment to human beta2-adrenergic receptor. P07550. beta-arrestin recruitment to beta2AR, cell-based reporter. Potency, µM (series often up to 46.1 µM), without a hit: top-dose activation, most hits filed as activators. hit rate 0.02% among 330,000;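 further: potency means the concentration at half of the fitted maximal effect; 0% = DMSO controls and full agonism = EC100 isoproterenol or metaproterenol; nearly all actives have a fitted effect of over 65% in size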
Target sequence (P07550 whole entry, looked up): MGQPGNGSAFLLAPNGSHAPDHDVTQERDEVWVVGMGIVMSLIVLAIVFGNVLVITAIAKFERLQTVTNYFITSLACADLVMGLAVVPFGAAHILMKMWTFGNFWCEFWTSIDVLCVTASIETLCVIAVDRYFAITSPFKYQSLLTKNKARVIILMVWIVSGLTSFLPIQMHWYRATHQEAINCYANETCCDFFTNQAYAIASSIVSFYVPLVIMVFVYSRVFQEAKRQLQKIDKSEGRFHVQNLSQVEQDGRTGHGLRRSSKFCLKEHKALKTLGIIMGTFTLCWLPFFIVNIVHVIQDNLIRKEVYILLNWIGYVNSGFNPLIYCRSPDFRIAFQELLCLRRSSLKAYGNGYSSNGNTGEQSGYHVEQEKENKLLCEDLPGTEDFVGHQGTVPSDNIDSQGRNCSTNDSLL
DRD3 antagonist – antagonists of human D3 dopamine receptor. P35462. D3R cells, DiscoveRx beta-arrestin luminescence, antagonist mode; stronger effect = lower value. max response, negative = inhibition, %. hit rate 2.5% among 360,000. AID 652054; in the data active means max response below about -50%; further: on the % scale 0 is the no-effect control and ±100 the full control effect
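Cells expressing the human receptor were seeded at 1500 cells/well, incubated overnight at 37 degrees C in 5% CO2, then exposed to library compounds with dopamine controls for 90 minutes at 37 degrees C before luminescent detection.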
DRD3 agonist – activates the human D3 dopamine receptor | P35462 | D3R DiscoveRx beta-arrestin cells, luminescence, 90 min | max activation, % | hit rate 0.58% among 410,000 | AID 652048; in the data active means max activation above about 30%; further: 0% is about no effect
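Cells at 1500/well, incubated overnight, then treated with pinned compounds (dopamine as control) for 90 min at 37 degrees C. DiscoveRx reagent added for 30 - 60 minutes at room temperature; luminescence read.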
IDH1 R132H inh – human IDH1 R132H inhibition; O75874; IDH1-R132H enzyme, NADPH consumption, diaphorase/resazurin fluorescence; Potency, µM (titrated, usually from 76.6 µM), without a hit: top-dose activity change, negative = inhibition, hits mostly inhibitors; hit rate 0.093% among 390,000; further: potency means the concentration at half of the fitted maximal effect; on the % scale 0 is the no-effect control and ±100 the full control effect; nearly all actives have a fitted effect of over 65% in size
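IDH1-R132H (0.5 ug/mL dispensed) in pH 7.5 Tris buffer was preincubated 30 min with compound, then given a substrate mix of 0.016 mM NADPH and 2 mM alpha-KG for 80 min at room temperature; remaining NADPH was read by diaphorase/resazurin fluorescence.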
Integrin act MD – integrin-mediated muscular dystrophy alleviation activation. alpha7betagal myoblasts, beta-gal FDG fluorescence, 48 h. Potency, µM (doses to about 38.3 µM), without a hit: top-dose activation, hits mostly activators. hit rate 0.064% among 350,000. AID 624291;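 further: potency means the concentration at half of the fitted maximal effect; 100% = response of the positive control SU9516; nearly all actives have a fitted effect of over 60% in size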
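Alpha7betagal+/- myoblasts (passage 13) were plated 16-24 hr, then exposed to compounds (1:260 dilution of DMSO stock) for 48 hours at 37C. After MPER lysis, β-galactosidase reporter activity was read as FDG fluorescence (ex 480/em 540) after 30 minutes.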
The depositor's hits bear a star; ? = inconclusive; / = no result shown; ! = not confirmed by another sample. Unless noted, the call rests on the fitted dose curve; in most records, active means well fitted curve in the direction sought with a large enough effect; inconclusive means small, poorly fitted or top-dose-only effect, or another doubt; inactive means no such curve, though single readings can be large; an effect the other way counts as inactive or inconclusive.

SMILES	B2AR arrestin	DRD3 antagonist	DRD3 agonist	IDH1 R132H inh	Integrin act MD
Cc1ccc(S(=O)(=O)/N=C2/C=C(Sc3ncn[nH]3)C(=O)c3ccccc32)cc1	-1%	-104*	-22	22%	-49%
COc1ccc(NC(=O)CC2C(=O)N(c3ccc(F)cc3)C(=O)N2Cc2ccco2)cc1 (configuration not stated)	/	/	7	28%	/
Cc1ccc(C)c(C(=O)c2c(N)c(-c3nc(-c4ccc5c(c4)OCO5)cs3)c3ccccn23)c1	/	/	-9	/	/
O=C1/C(=C\c2ccco2)SC(=S)N1Cc1ccccc1	-1%	?	-3	1%	-21%
Cc1cc(C)cc(OCC2CNC(=O)O2)c1 (configuration not stated)	/	14	83*!	2%	-2%
CCSc1nc2ccccc2n1C(=O)/C=C/c1ccc(OC)c(OC)c1	?	-51*	-1	5%	-49%
Cc1cc(OCC(=O)N(Cc2cccs2)C2CCS(=O)(=O)C2)ccc1Cl (configuration not stated)	0%	5	4	5%	-6%
O=C(N/N=C/c1cc(Cl)cc([N+](=O)[O-])c1O)c1cccc(S(=O)(=O)N2CCOCC2)c1	0%	-93*	-37	4%	1%
COc1cccc(CNC(=O)c2cnc3sc(N4CCCC4)nn3c2=O)c1OC	/	/	19	-13%	/
Cc1c(Cl)c(C(=O)NNC(=S)Nc2ccccc2)nn1C	0%	11	2	4%	0%
O=C(Nc1ccccc1C(=O)O)c1ccc(NC(=O)c2ccc(Br)o2)cc1	1%	44	115*	15%	-37%
CCOc1ccccc1NC(=O)c1cc2c(Cl)nc3ccccc3c2s1	/	/	7	-4%	/
CN1CCN(C2Cc3ccccc3Sc3ccc(Cl)cc32)CC1 (configuration not stated)	0%	0	0	4%	/
CC(C)(C)C1CCc2nc(NC(=O)c3cccc(Cl)c3)sc2C1 (configuration not stated)	/	/	-3	-5%	/
CCC[C@@]1(CCc2ccccc2)CC(O)=C([C@H](CC)c2cccc(NS(=O)(=O)c3ccc(C(F)(F)F)cn3)c2)C(=O)O1	/	/	5	/	/
CCOC(=O)Nc1ccc(S(=O)(=O)N2CCC(c3nc4ccccc4[nH]3)CC2)cc1	/	-12	2	-6%	-14%
Cc1c(CC(=O)NCc2ccccc2)c(=O)oc2c(C)c(O)ccc12	/	/	0	-13%	/
c1csc(Cc2nn3c(-c4n[nH]c5c4CCC5)nnc3s2)c1	0%	-61*	0	7%	0%
COc1ccc(CCN(C)CCCC(C#N)(c2cc(OC)c(OC)c(OC)c2)C(C)C)cc1OC (configuration not stated)	?	-57*	-84	11%	/
C(=C\c1ccccc1)/CN1CCN(C(c2cccc3ccccc23)c2nnnn2C2CCCC2)CC1 (configuration not stated)	/	-99*	-13	/	/
Cc1ccc(NS(=O)(=O)c2ccc(-c3cc(C)no3)cc2)c(Br)c1	/	/	8	-3%	/
O=C(CSc1nnc(CNC(=O)c2ccccc2)o1)NCCc1ccccc1	0%	-68*	-19	0%	?
Oc1c(Cl)cc(Cl)cc1C1=NNC(c2ccc(Cl)cc2)C1 (configuration not stated)	0%	-64*	-22	1%	0%
CCC(=O)NC1CC2CCCC(C1)N2Cc1ccc(C)cc1 (configuration not stated)	0%	-108*	-20	2%	-32%
CCc1ccc(OCC(=O)Nc2cc3oc4ccccc4c3cc2OC)c(Br)c1	/	/	-14	-10%	/
Cc1ccc(OCc2ccc(-c3nc(C#N)c(NCc4ccccc4Cl)o3)o2)cc1	/	/	-1	12%	/
CCCN(CCC)CCCNC(=O)c1cc2c(=O)[nH]c3ccccc3c2s1	0%	-3	-12	-6%	-18%
